The text below walks through data of the supplement of paper PMC6555819.

The first test has as its system FXR:RXRa (NR concentration 270 nM, RXRa partner concentration 90 nM). Briefly: PBM binding z-score (relative to random genomic background probes); higher = stronger binding; sequences stand for … in GC…GCGATTGACAGCGTAGAATGAAGG
A digest of the protocol:
(§1)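 Custom Agilent 4×180K protein-binding microarrays carried double-stranded probes, each with a 34-nt variable region. These regions held direct-repeat seeds, single-nucleotide variants, half-site ablations and random human genomic background sequences. Ligand-free nuclear receptor dimers were incubated on the arrays for 1 h, antibodies against each partner (one per run) detected binding, and scanned fluorescence was regression-normalized. Binding z-scores take the random background probes as reference.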
CCGACTGGGGCATAAGGTTACTATAAGCCAGCCC had a PBM binding z-score of 0.52.
For CTCGAAAGGTCGGTTGAGGTGAGTACACGGATAA, the PBM binding z-score amounted to 2.34.
Same read-out and setting: then AATACAGGGTCACTATGCCAGAGTAGGTACGAAT, with 5.56.
In turn, TAGCCTAGGTCAGATCGGGCCTGTATACGCTATA returned a PBM binding z-score of 1.56.
Regarding TATACAGGGTCAAAGGCCAGGGTACGAATGTCGA, the PBM binding z-score is 6.87.
TCTAGTTGGTCACGGAGGTCACACTCGACGGGTA displayed a PBM binding z-score of 3.
Regarding AGTTAAAGTTCACTAGGTAACGTAAGATTCAGCT, the PBM binding z-score came to 4.84.
The same measure, in the same setting: then CCTTACGGGTCACTGACAGGTTATACCATTTGGA, with 4.86.
On the same count and under the same terms, to ACCGAAAGGTCGTGAGGTGAGTATACAGAAAGGC belongs 5.42; to CGTCCAAGGTGAAGGTCAGTGAAAGAGACTCGAA, 1.84.
ATCTCTAGGTAGGACTCAGTTCAGTGAAGAACGC: the PBM binding z-score turned out to be 0.414.
Take ACTATTAGTTGAGACGACGGCAACCGATAGGTTG: the PBM binding z-score is -0.095.
In the case of ATCACTAGGTAAGACTCAGTTCAGTGAAGAACGC, the PBM binding z-score came to 0.15.
For the sequence TCATATAGGTAAATGCTAGGTGTAAGTCCGATCT, the PBM binding z-score worked out at 0.454.
Sequence CTCGAAAGGTCGTGCTCAGGTGGGTATACCAAAC displayed a PBM binding z-score of 5.
In the case of AGAATGAGCTTATTAAGATCAGGGAATTGCGGTC, the PBM binding z-score is -0.612.
As for TCTCGGAGGACACGACAGGTCAGAGCTCGACATC, the PBM binding z-score was found to be 1.13.
As for TCTTGTAGATCAGGCAGGTTAAGAAAGCCTGAGT, the PBM binding z-score was 0.09.
As for GATACAGGGTCAGCTAGAGGCCAAAGTATGGAAA, the PBM binding z-score worked out at 5.01.
CCTATTAGTTGACCATAAGGGTAACCGAAGCTCG gave a PBM binding z-score of 0.709.
The sequence ATCTCTAGGTAAAGATAGTTCAGTGGATGCAAAT had a PBM binding z-score of 0.0236.
On to CAGCCTAGGTCAGTGCCAGTATAGGAGGAACGTT, for which the PBM binding z-score was determined as 0.914.
The same measure, in the same setting: to CGAACTAGGTCATTGACAGGACAGAGAATAGTAA belongs 4.59.
With CGCACGAGGGCATGAGTTGATAGCAAATGCCGAT, the PBM binding z-score amounted to 0.564.
The sequence ACAGACAGGTGAGTGAAGATAACTCAGCTGGACG registered a PBM binding z-score of -0.343.
As to GCGACTGGGGCATCCGCAGGTTACCATAACTTAA, the PBM binding z-score is -0.134.
Sequence ACTAGCAGGCCAAGTGTGGGTCACTCAAACAAAG showed a PBM binding z-score of -0.167.
GATACAGGGTCAAGGCGAGAGTACGCGTATTGAT came in with a PBM binding z-score of 6.79.
For ACAGACAGGTGAGTAAAGGTAACTCAGCTGGACG, the PBM binding z-score was determined as 0.171.
In the case of ACTAGTTGGTCAGCTGAGGTCACCCACAATTCGG, the PBM binding z-score was found to be 3.88.
As for CCGAGTGGGGCAAGGTTACCATAACGCACAGCCA, the PBM binding z-score was 0.236.
As to CAAACTAGGTCAAGAGGTCAAAATCCGCTTCCCG, the PBM binding z-score came to 6.73.
Regarding CCGACTTGGGCATAAGGTTACCATAAGCCAGCCC, the PBM binding z-score worked out at 0.141.
The sequence CGTTACGGGTCACTGACAGGTTATAGCATTTGGA came in with a PBM binding z-score of 5.82.
Same read-out and setting: to CGAGCTAGGTCATCCAGGACAGTGAATACATTGA belongs 4.29; to CCTAGTTGGTCAAGTTCACACACGCTATAGGTAC, 1.66.
Consider CGTCCAAGGTCATAGGAGGTCAGTGTAGACAGAT, for which the PBM binding z-score was 7.58.
CCTAGTTGGTCAGCAGGTCACACACCGGATATGA registered a PBM binding z-score of 1.89.
For CGTCCAAGGCCAGCAGGTCAGTGAAAGCGACGTG, the PBM binding z-score worked out at 0.378.
As to TCTATTATTTGATTAGGGCAACCGAAACAGCGGA, the PBM binding z-score is 0.94.

For a further test, the system named is LXRa:RXRa (NR concentration 270 nM, RXRa partner concentration 90 nM). The description is as above. In outline:
as §1
In turn, CCGACTGGGGCATAAGGTTACTATAAGCCAGCCC displayed a PBM binding z-score of 3.57.
Still for that read-out and setting: then CTCGAAAGGTCGGTTGAGGTGAGTACACGGATAA, with 1.85.
AATACAGGGTCACTATGCCAGAGTAGGTACGAAT showed a PBM binding z-score of 4.68.
Sequence TAGCCTAGGTCAGATCGGGCCTGTATACGCTATA showed a PBM binding z-score of 0.715.
Take TATACAGGGTCAAAGGCCAGGGTACGAATGTCGA: the PBM binding z-score worked out at 6.23.
The same measure, in the same setting: then TCTAGTTGGTCACGGAGGTCACACTCGACGGGTA, with 3.28; and AGTTAAAGTTCACTAGGTAACGTAAGATTCAGCT, with 4.91.
Still for that read-out and setting: then CCTTACGGGTCACTGACAGGTTATACCATTTGGA, with 4.42; and ACCGAAAGGTCGTGAGGTGAGTATACAGAAAGGC, with 3.86; and CGTCCAAGGTGAAGGTCAGTGAAAGAGACTCGAA, with 1.4.
ATCTCTAGGTAGGACTCAGTTCAGTGAAGAACGC gave a PBM binding z-score of 0.636.
On the same count and under the same terms, to ACTATTAGTTGAGACGACGGCAACCGATAGGTTG belongs -0.329; to ATCACTAGGTAAGACTCAGTTCAGTGAAGAACGC, 0.00987; to TCATATAGGTAAATGCTAGGTGTAAGTCCGATCT, 0.941.
As for CTCGAAAGGTCGTGCTCAGGTGGGTATACCAAAC, the PBM binding z-score is 3.41.
AGAATGAGCTTATTAAGATCAGGGAATTGCGGTC yielded a PBM binding z-score of -0.88.
Regarding TCTCGGAGGACACGACAGGTCAGAGCTCGACATC, the PBM binding z-score is 1.51.
With TCTTGTAGATCAGGCAGGTTAAGAAAGCCTGAGT, the PBM binding z-score stood at 0.00615.
With GATACAGGGTCAGCTAGAGGCCAAAGTATGGAAA, the PBM binding z-score was found to be 3.57.
In turn, CCTATTAGTTGACCATAAGGGTAACCGAAGCTCG registered a PBM binding z-score of 0.386.
Turning to ATCTCTAGGTAAAGATAGTTCAGTGGATGCAAAT, the PBM binding z-score is 4.13.
CAGCCTAGGTCAGTGCCAGTATAGGAGGAACGTT registered a PBM binding z-score of 0.456.
As to CGAACTAGGTCATTGACAGGACAGAGAATAGTAA, the PBM binding z-score amounted to 3.18.
As to CGCACGAGGGCATGAGTTGATAGCAAATGCCGAT, the PBM binding z-score came to 0.295.
On the same count and under the same terms, to ACAGACAGGTGAGTGAAGATAACTCAGCTGGACG belongs -0.53.
Sequence GCGACTGGGGCATCCGCAGGTTACCATAACTTAA registered a PBM binding z-score of -0.356.
ACTAGCAGGCCAAGTGTGGGTCACTCAAACAAAG: the PBM binding z-score stood at 0.206.
The sequence GATACAGGGTCAAGGCGAGAGTACGCGTATTGAT yielded a PBM binding z-score of 4.05.
Regarding ACAGACAGGTGAGTAAAGGTAACTCAGCTGGACG, the PBM binding z-score stood at 0.4.
ACTAGTTGGTCAGCTGAGGTCACCCACAATTCGG: the PBM binding z-score is 3.1.
Same read-out and setting: then CCGAGTGGGGCAAGGTTACCATAACGCACAGCCA, with 0.965; and CAAACTAGGTCAAGAGGTCAAAATCCGCTTCCCG, with 6.04; and CCGACTTGGGCATAAGGTTACCATAAGCCAGCCC, with 1.54.
CGTTACGGGTCACTGACAGGTTATAGCATTTGGA registered a PBM binding z-score of 4.13.
The same measure, in the same setting: to CGAGCTAGGTCATCCAGGACAGTGAATACATTGA belongs 2.49; to CCTAGTTGGTCAAGTTCACACACGCTATAGGTAC, 2.31; to CGTCCAAGGTCATAGGAGGTCAGTGTAGACAGAT, 7.26.
Take CCTAGTTGGTCAGCAGGTCACACACCGGATATGA: the PBM binding z-score was 1.8.
Sequence CGTCCAAGGCCAGCAGGTCAGTGAAAGCGACGTG had a PBM binding z-score of 0.0811.
In turn, TCTATTATTTGATTAGGGCAACCGAAACAGCGGA yielded a PBM binding z-score of 0.738.
